Screens deposited in PubChem BioAssay by National Center for Advancing Translational Sciences (NCATS).
Sampled rows, rich in hits. Any-hit rate of the full collection: about 7.9%.
KB-V1 cytotox: qHTS assay for MDR1-selective chemotherapeutics: Primary screen using the drug-selected MDR subline cells KB-V1. KB-V1 MDR cells viability, CellTiter-Glo, 72 h. Potency, µM (highest dose often 46.1 µM), usual class: cytotoxic. 3.4% of 400,000 active; also: % is scaled to controls: 0 for no effect and ±100 for the full control effect; nearly all actives have a fitted effect of over 60% in size
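KB-V1, DMEM (no phenol red) + 10% FBS; cpd pin-transferred, titration series; 72 h, 37 degrees C; CellTiter-Glo, luminescence. Data normalized, curve-fit.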
MCF10A rereplic: A quantitative high throughput screen for small molecules that induce DNA re-replication in MCF 10a normal breast cells. MCF 10A DNA re-replication, Hoechst nuclear intensity, 48 h. Potency, µM (top dose mostly 46.1 µM), for the others: at the top dose activity, positive = re-replication, hits mostly activators. 2.9% of 350,000 active. AID 624296, 2012; also: % of control where 0% means no effect; nearly all actives have a fitted effect of over 50% in size
SW480 rerep: A quantitative high throughput screen for small molecules that induce DNA re-replication in SW480 colon adenocarcinoma cells. SW480 DNA re-replication, Hoechst DNA content imaging, 48 h. AID 624297, 2012. 1.8% of 340,000 active. Potency, µM (doses to about 46.1 µM), without a hit: at the top dose re-replication activation, actives largely listed as activators; also: % of control where 0% means no effect; nearly all actives have a fitted effect of over 55% in size
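Per well, 250 cells were exposed to pinned compound for 48 hr. Nuclear DNA was visualised with Hoechst (40 min, 37 C) and total object intensity recorded by fluorescence scanning.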
HT1080-NT tox: qHTS for induction of synthetic lethality in tumor cells producing 2HG: qHTS for the HT-1080-NT fibrosarcoma cell line. HT-1080-NT fibrosarcoma viability, CellTiter-Glo ATP luminescence, 48 h. 1.6% of 360,000 active. Potency, µM (titrated, usually from 46.1 µM), without a hit: at the top dose activity, negative = less viability, actives largely listed as cytotoxic;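 also: NT is the 2HG producing partner of a matched IDH1 knockdown line; 0% = DMSO-treated cells and -100% = media-only wells without cells; nearly all actives have a fitted effect of over 55% in size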
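HT-1080-NT; 750 cells/well; 5% FBS RPMI; 48 h compound, 37 degrees C; CellTiter-Glo luminescence; curve fitting and curve-class assignment.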
KB-3-1 cytotox: qHTS assay for MDR1-selective chemotherapeutics: Primary screen using the parental adenocarcinoma cell KB-3-1; Potency, µM (highest dose often 46.1 µM), usual class: cytotoxic; KB-3-1 viability, CellTiter-Glo ATP luminescence, 72 h; 1.4% of 400,000 active; also: % is scaled to controls: 0 for no effect and ±100 for the full control effect; nearly all actives have a fitted effect of over 60% in size
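Cytotoxicity in the drug-sensitive parental line KB-3-1 was scored as loss of CellTiter-Glo luminescence following 72 h incubation with compound. Values come from curve fitting of normalized concentration-response data.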
HT1080 IDH1KD tx: qHTS for induction of synthetic lethality in tumor cells producing 2HG: qHTS for the HT-1080-IDH1KD cell line. HT-1080 IDH1 knockdown viability, ATP luminescence, 48 h. Potency, µM (titrated, usually from 46.1 µM), for the others: at the top dose activity, negative = toxicity, actives largely listed as cytotoxic. 2% of 360,000 active. AID 686971, 2013;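 also: 0% = DMSO wells and -100% = cell-free medium wells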
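After a 2 h attachment period, IDH1KD HT-1080 cells took pin-transferred compound for 48 h at 37 °C; ATP-based luminescence after 10 min room-temperature reagent incubation reported viability.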
* hit, by the source's call; i = inactive; ? = inconclusive; nt = no result shown. Calls follow the shape of the dose curve; as a rule, active = well fitted curve in the direction sought with a large enough effect; inconclusive = small, poorly fitted or top-dose-only effect, or another doubt; inactive = no such curve, though single readings can be large; an effect the other way counts as inactive or inconclusive. Potency is read from the fitted curve at half-maximal effect.

SMILES | KB-V1 cytotox | MCF10A rereplic | SW480 rerep | HT1080-NT tox | KB-3-1 cytotox | HT1080 IDH1KD tx
O=C(Nc1c(Cl)cc([N+](=O)[O-])cc1Cl)c1cc(Cl)ccc1O | ? | nt | nt | nt | 0.73µM* | nt
Cc1ccc(NC(=O)CN2C(=O)C3(SCC(=O)N3c3cccc(Cl)c3)c3ccccc32)cc1C (stereo unspecified) | 10µM* | nt | nt | nt | i | nt
NC(=O)c1ncn([C@@H]2O[C@H](CNS(=O)(=O)c3cc4ccccc4s3)[C@@H](O)[C@H]2O)n1 | i | -31% | -6% | 5% | i | 4%
S=C1NC2=C(CCCC2=C2SCCCS2)C(c2ccccc2)N1 (stereo unspecified) | i | 1% | 4% | 0% | i | 12%
COc1cccc(Nc2sc(C(=O)c3ccc(Cl)cc3)c(N)c2C(=O)NCCc2ccc(OC)c(OC)c2)c1 | i | nt | nt | nt | i | nt
COc1ccccc1C(=O)NNC(=O)CN(C)S(=O)(=O)c1ccc(Cl)cc1 | ? | nt | nt | 17% | i | 9%
COc1cccc(CN(C)CC(=O)Nc2cccc(S(N)(=O)=O)c2)c1OC | i | 2% | -10% | -3% | i | -5%
COc1ccc(CN2C(=O)[C@@H]3Cc4c([nH]c5ccccc45)C(C)(C)N3C2=O)cc1 | ? | 14% | -6% | nt | 18µM* | nt
Cn1c(=O)c2c(nc(NCCc3ccccc3)n2Cc2ccc(F)cc2)n(C)c1=O | 4.1µM* | 26% | 7% | -15% | ? | -25%
CC(=O)Nc1ccc(-c2ccnc3c2CC(C(=O)Nc2ccccc2)O3)cc1 (stereo unspecified) | ? | nt | nt | ? | 21µM* | 18µM*
O=[N+]([O-])c1ccc(/C=N/n2cnc3ccccc32)s1 | ? | ? | 4.1µM* | ? | ? | ?
CCOc1ccc(S(=O)(=O)N2CCN(C(=O)c3ccc(C)c(S(=O)(=O)N4CCOCC4)c3)CC2)cc1 | 21µM* | 9% | 3% | -9% | ? | -10%
CCOC(=O)c1c(CN2CCN(CC#N)CC2)n(C)c2cc(Br)c(OC)cc12 | i | ? | ? | ? | i | 21µM*
COc1cccc(OC)c1-c1nn2c(-c3cc(-c4ccccc4)n[nH]3)nnc2s1 | ? | 15µM* | 9.2µM* | ? | ? | ?
COc1ccc(NC(=O)CN2CCN(CC(=O)Nc3ccccc3Cl)CC2)cc1Cl | ? | 11% | 1% | -1% | i | -1%
COc1ccc(NC(=O)CS(=O)CC(=O)Nc2cc(Cl)ccc2OC)cc1 (stereo unspecified) | 21µM* | 11% | 1% | -4% | i | 3%
CC(O)C(NS(=O)(=O)c1ccc(Cl)cc1)C(=O)OCC(=O)c1c[nH]c2ccccc12 (stereo unspecified) | i | 22% | 3% | -27% | i | -24%
CN(C)S(=O)(=O)N1CCN(CC(=O)Nc2cc(Cl)ccc2Cl)CC1 | 18µM* | 18% | 6% | 11% | i | 4%
COc1ccccc1CCNCc1ccc(OC)c(OCc2ccccc2)c1 | 4.6µM* | 2% | ? | ? | ? | ?
Cc1ncc(CO)c(/C=N/NC(=S)Nc2ccc(C(C)C)cc2)c1O | i | 20% | 2.9µM* | 3% | ? | ?
O=C(c1ccccc1)N1CCN(CC(O)COCC2CC=CCC2)CC1 (stereo unspecified) | 9.2µM* | 4% | -12% | 0% | i | 1%
NC(=O)CC(NC(=O)Cc1ccc(Cl)cc1)c1ccc(N2CCC(Cc3ccccc3)CC2)c([N+](=O)[O-])c1 (stereo unspecified) | i | 22% | 1% | -20% | i | -23%
O=C(NCC1CCCO1)c1cc2n(n1)C(C(F)(F)F)CC(c1ccc(Br)cc1)N2 (stereo unspecified) | 8.2µM* | 8% | 0% | 1% | i | -4%
CCc1ccc(-n2c(CCC(=O)O)ccc2-c2ccc(F)cc2)cc1 | i | nt | nt | nt | i | nt
CCOC(=O)N1CCN(c2ccccc2O)CC1 | i | 11% | -5% | 18% | i | 12%
SMILES | KB-V1 cytotox | MCF10A rereplic | SW480 rerep | HT1080-NT tox | KB-3-1 cytotox | HT1080 IDH1KD tx
CCN(CC)S(=O)(=O)c1ccc(OC)c(NC(=O)c2cc3c(=O)n4ccccc4nc3s2)c1 | i | 16µM* | 6% | 21% | i | 2%
Cc1cccc(N2CCN(C(c3cccs3)c3nnnn3C(C)(C)C)CC2)c1C (stereo unspecified) | ? | 5% | 0% | 11% | i | -26%
COc1ccccc1-c1cnc(C(O)c2ccc(Cl)c(Cl)c2)[nH]1 (stereo unspecified) | 23µM* | nt | nt | -27% | ? | ?
COC(=O)c1cccc(NC(=O)CCCOc2ccccc2)c1 | i | 5% | -1% | -3% | i | -1%
CC1(c2ccc3ccccc3c2)NC(=O)N(CC(=O)N2CCN(Cc3ccccc3)CC2)C1=O (stereo unspecified) | i | ? | ? | 5.8µM* | ? | -17%
Cc1cc(=O)n2c3c(c4c(cc13)c(CN(C)C)cc(=O)n4C)OC2 | i | 17% | 6% | -13% | ? | ?
O=C1CCSC2(C(=O)N(Cc3ccc(F)cc3)c3ccccc32)N1c1ccc(F)c(F)c1 (stereo unspecified) | i | nt | nt | nt | i | nt
COc1ccc(-c2nc3cccc(C)n3c2NCC2CCCO2)cc1O (stereo unspecified) | 12µM* | 9% | -10% | -3% | i | -8%
Cc1cc(C)n(-c2ccc(NC(=O)C3CCCCN3C(=O)c3sccc3C)cc2)n1 (stereo unspecified) | ? | -9% | ? | -3% | ? | 16%
O=Cc1ccc2ccc3cccnc3c2n1 | i | ? | 21µM* | ? | i | ?
O=C(Nc1nc(-c2ccccc2)cs1)C1CCCCN1S(=O)(=O)c1ccccc1 (stereo unspecified) | ? | 6% | -2% | ? | i | ?
CCOC(=O)c1ccc(NC(=O)c2cc3c(n(-c4ccc(C)cc4)c2=O)CC(C)(C)CC3=O)cc1 | i | nt | nt | nt | i | nt
C=CCNc1nc(C(=O)OCC(=O)c2ccc(Cl)cc2)cs1 | i | 0% | -7% | 2% | i | -2%
COc1ccccc1CNC(=O)c1cc2cccc3c2n1CCS3 | i | nt | nt | nt | i | nt
